ADAM17 inh: inhibitors of human ADAM17; P78536; recombinant ADAM17, EDANS/DABCYL FRET peptide cleavage; 0.83% of 370,000 active; AID 720648; inhibition, % at 6.95 µM;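 active = inhibition above the mean of compounds lying between control limits plus 3 SD, set per campaign, cut at about 8.5% in these data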;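 also: 0% = DMSO-only wells as the low control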
proKLK7 act: activators of human kallikrein-7 zymogen. purified proKLK7, EDANS-DABCYL substrate fluorescence; 100% is mature enzyme control, 0% vehicle. activation, % at 7 µM. 0.9% of 370,000 active;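 active = activation above the mean of all tested compounds plus 3 SD, computed per campaign excluding outliers beyond control limits, cut at about 13% in these data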
NRP1-CendR mod: modulators of CendR peptide binding to human neuropilin-1; O14786; inhibition, % at 25 µM; 0.85% of 360,000 active; AID 602438; FAM-RPARPAR peptide binding to NRP-1, fluorescence polarization;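 active = inhibition or corrected inhibition above about 18%, plus a signal ratio from 0.5 to 1.5, limit read from the data, passing the limit was not always enough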
sPLA2-III inh: Inhibits HGIII-sPLA2 liposome hydrolysis, primary screen. Q9NZ20. QFRET BODIPY PC-A2 liposome hydrolysis, fluorescence. inhibition, % at 12.2 µM. 0.56% of 370,000 active;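 active = inhibition above mean plus 3 SD of compounds lying within the high and low control bounds, cut at about 19% in these data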;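 also: 0% = median of test compound wells and 100% = no enzyme DMSO wells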
Target sequence (Q9NZ20 whole entry, looked up): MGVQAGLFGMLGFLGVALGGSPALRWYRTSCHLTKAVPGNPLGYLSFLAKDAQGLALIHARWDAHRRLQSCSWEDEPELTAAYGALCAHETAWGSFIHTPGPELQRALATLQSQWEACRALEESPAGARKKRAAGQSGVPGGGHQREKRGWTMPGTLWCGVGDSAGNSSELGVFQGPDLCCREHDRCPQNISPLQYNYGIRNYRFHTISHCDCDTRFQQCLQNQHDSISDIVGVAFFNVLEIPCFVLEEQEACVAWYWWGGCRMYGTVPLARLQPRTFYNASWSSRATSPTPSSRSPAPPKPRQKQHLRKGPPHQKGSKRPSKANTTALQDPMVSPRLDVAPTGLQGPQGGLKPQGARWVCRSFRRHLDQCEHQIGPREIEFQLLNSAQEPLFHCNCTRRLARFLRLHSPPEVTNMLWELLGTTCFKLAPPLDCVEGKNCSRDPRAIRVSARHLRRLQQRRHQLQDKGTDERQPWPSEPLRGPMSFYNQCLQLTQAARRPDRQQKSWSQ
ADAM10 inh: ADAM10 inhibition, QFRET primary screen | O14672 | recombinant ADAM10, EDANS/DABCYL FRET peptide cleavage, 3 h | inhibition, % at 7 µM | 0.62% of 370,000 active | AID 720582;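 active = inhibition above a per-campaign cutoff equal to the mean of compounds falling between control-based bounds plus 3 SD, cut at about 20% in these data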;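 also: 0% = DMSO wells while the 100% control is not disclosed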
ADAM10 confirm: confirmation of inhibitors of human ADAM10 | ADAM10 QFRET peptide cleavage, EDANS fluorescence | 1% of 2,100 active | shares compounds with ADAM10 inh | AID 743208 | inhibition, % at 6.95 µM;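 active = inhibition above about 20% chosen separately for each screening run, limit read from the data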;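 also: 0% = DMSO wells and 100% = marimastat wells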
ADAM17 ctr: inhibits human ADAM17 in ADAM10 exosite counter-screen | inhibition, % at 6.95 µM | ADAM17 QFRET peptide cleavage, EDANS fluorescence | shares compounds with ADAM10 inh | 0.5% of 2,100 active | AID 743214;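 active = mean triplicate inhibition above the solvent-only control wells' mean plus 3 SD, cut at about 12% in these data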;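 also: 0% = DMSO wells and 100% = marimastat wells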
ADAM10 ctr: inhibits human ADAM10 in ADAM17 exosite counter-screen; recombinant ADAM10, EDANS/DABCYL FRET peptide cleavage, 3 h; shares compounds with ADAM17 inh; inhibition, % at 6.95 µM; 47% of 2,900 active; AID 743256;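 active = mean inhibition over the triplicate runs exceeds the activity threshold set in the earlier primary screen, cut at about 20% in these data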;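 also: 0% = DMSO wells and 100% = marimastat wells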
ADAM17 confirm: human ADAM17 inhibition, confirmation | shares compounds with ADAM17 inh | recombinant ADAM17, EDANS/DABCYL QFRET peptide cleavage | inhibition, % at 6.95 µM | 65% of 2,900 active | AID 743257;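 active = mean inhibition across replicates above the hit cutoff set in the primary screen, cut at about 8.5% in these data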;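 also: 0% = DMSO wells and 100% = marimastat wells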
Active calls of the source: *; x = not tested or not shown; ! = not confirmed by another sample. Rows were chosen to be rich in hits. Some 3.4% of all compounds tested hit in one or more screens of this group.

SMILES | ADAM17 inh | proKLK7 act | NRP1-CendR mod | sPLA2-III inh | ADAM10 inh | ADAM10 confirm | ADAM17 ctr | ADAM10 ctr | ADAM17 confirm
OC[C@@H]1CN(Cc2ccc(-c3ccccc3)cc2)C[C@H](n2cnc3c(NCc4ccc(F)cc4)ncnc32)O1 | 8.9* | 0 | -3 | -30 | 23* | 6 | 4 | 29* | 18*
COc1ccc(C2=C(N)c3ccccc3C2=O)cc1 | x | x | -2 | x | x | x | x | x | x
CC(O)(c1ccc(F)c(F)c1)c1nc(-c2cc3ccccc3o2)cs1 (stereo not given) | 9.6* | 0 | -8 | -12 | 27* | 12 | 3 | 36* | 18*
CCN(C(=O)C1CCCN1S(=O)(=O)c1cccnc1)c1ccccc1 (stereo not given) | 2 | 0 | x | 2 | 9 | x | x | x | x
O=C(Cn1cnc([N+](=O)[O-])c1)Nc1cc(Oc2ccc(Cl)cc2Cl)cc([N+](=O)[O-])c1 | 9.5* | 1 | 13 | -13 | 23* | 7 | 3 | 33* | 17*
CC(=O)O[C@@H]1CCC[C@@]2(C(=O)N(Cc3ccccc3)c3ccc(-c4c(C)noc4C)cc32)[C@H]1NC(=O)CCc1ccccc1 | 10* | 1 | x | -21 | 23* | 9 | 2 | 19 | 11*
CCCCCN1CCCCC(NC(=O)c2cccc(F)c2)C1=O (stereo not given) | -1 | 0 | x | -2 | -4 | x | x | x | x
COc1cc(C(C)=O)ccc1OCC(O)CN(CCO)Cc1ccccc1 (stereo not given) | -7 | 0 | 7 | 5 | -4 | x | x | x | x
CN(C)S(=O)(=O)c1cc(NC(=O)COC(=O)Cc2ccc(Cl)cc2Cl)ccc1Cl | 5 | 0 | -16 | -26 | 10 | x | x | x | x
Cc1ccc(S(=O)(=O)N(CC(=O)Nc2ccc(Cl)c([N+](=O)[O-])c2)C2CCCCC2)cc1 | 14* | -1 | -5 | -19 | 25* | 10 | 2 | 25* | 14*
CCNC(=O)C[C@H]1CC[C@H]2[C@@H](COc3ccc(NC(=O)c4ccc5c(c4)OCO5)cc3C(=O)N2C)O1 | -16 | 0 | x | -29 | 18 | x | x | x | x
COc1ccc(C=C(c2nc3ccccc3s2)c2nc3ccccc3s2)cc1O | 8.6* | -4 | -37 | -35 | 20* | 8 | 3 | 25* | 14*
COC(=O)[C@H](C(C)C)N(CCCc1cn(Cc2ccccc2)nn1)S(=O)(=O)c1ccccc1Br | 5 | 1 | x | -17 | 10 | x | x | x | x
COC(=O)C1=C(C)N(Cc2cccc(C(F)(F)F)c2)C(=NCc2cc(OC)c(OC)c(OC)c2)NC1c1ccc(Cl)cc1 (stereo not given) | 0 | 0 | x | -15 | -2 | x | x | x | x
Cc1ccccc1Nc1ccc2nonc2c1[N+](=O)[O-] | -2 | 0 | -3 | 7 | -8 | x | x | x | x
NC1=[N+](Cc2ccccc2)C(Cc2ccccc2)C2C(=C3CCCCC3n3c(=O)n(-c4ccccc4)c(=O)n32)N1 (stereo not given) | -1 | 0 | x | 0 | -5 | x | x | x | x
CCC(=O)Nc1ccc(C(=O)NNC(=O)c2ccc(C)cc2)cc1 | -1 | 0 | 0 | 6 | 14 | x | x | x | x
C[C@@]12C(=O)Nc3ccccc3C(=O)N1[C@H]1c3cc(Br)ccc3OC[C@@H]1[C@@H]2c1ccccc1 | 8.6* | -1 | 3 | -1 | 19 | x | x | 20* | 11*
COc1ccc(OC)c(NC(=O)O[C@@H]2CC[C@@]34CCCN3C(=O)CCC[C@H]4C2)c1 | -4 | x | x | 7 | -5 | x | x | x | x
Cc1cccc(NC(=O)Cn2c(=O)n(CCc3c[nH]c4ccccc34)c(=O)c3cccnc32)c1 | 10* | -1 | x | -85 | 20* | 7 | 3 | 27* | 17*
CN(CCCOC(=O)c1cccs1)C1CN(Cc2cn(Cc3ccccc3Cl)nn2)S(=O)(=O)C1 (stereo not given) | -4 | 0 | x | 0 | -7 | x | x | x | x
CC(C)(C)OC(=O)N1CCCC(C(=O)Nc2cccc(C(=O)NCCCCc3ccccc3)c2)C1 (stereo not given) | 13* | 0 | 2 | -34 | 22* | 3 | 1 | 18 | 12*
Cc1ccc(OC(C)C(=O)Nc2ccc(C)c(S(=O)(=O)Nc3ccc(C)cc3C)c2)cc1 (stereo not given) | 12* | 0 | 10 | -33 | 24* | 10 | 3 | 28* | 15*
C=CC[C@H](CC(=O)N(CCO)Cc1ccccc1)C(=O)N[C@@H](COC(=O)[C@@H](CC=C)Cc1ccc(F)cc1)Cc1c[nH]c2ccccc12 | 14* | 1 | -3 | -132 | 37* | 7 | 3 | 45* | 25*
C=CCN1C(=O)[C@@H](CC(=O)N2CCN(C(=O)OCC)CC2)[C@]2(C(=O)OC)CCCCC=C12 | -5 | -1 | x | 5 | -6 | x | x | x | x
SMILES | ADAM17 inh | proKLK7 act | NRP1-CendR mod | sPLA2-III inh | ADAM10 inh | ADAM10 confirm | ADAM17 ctr | ADAM10 ctr | ADAM17 confirm
CCCCCCCCN1C(=O)[C@@H](CC(=O)NCC23CC4CC(CC(C4)C2)C3)C[C@@]2(C(=O)OC)C1=C[C@H](C(C)C)O[C@@H]2C1CC1 | -7 | 0 | x | 10 | -10 | x | x | x | x
O=C(CCn1nnc(-c2cccs2)n1)N1CCCC1 | 1 | -1 | x | 3 | -3 | x | x | x | x
COc1ccc(Nc2oc(COc3cccc(C)c3)nc2C#N)cc1 | 10* | -1 | 7 | -8 | 30* | 4 | 1 | 21* | 13*
O=C(NCC(=O)N1CCCC1)c1ccccc1F | -1 | -1 | -10 | 2 | -4 | x | x | x | x
Cc1onc(-c2c(F)cccc2Cl)c1C(=O)Nc1cc(S(=O)(=O)N2CCCCC2)ccc1O | 12* | 0 | -1 | -37 | 27* | 3 | 1 | 40* | 18*
COc1ccc(C(Nc2ccccn2)c2c(NC(=O)c3ccco3)sc(C)c2C)cc1OC (stereo not given) | -2 | 1 | 9 | -9 | -5 | x | x | x | x
Cc1ccc(S(=O)(=O)N(C)c2ccc(OCC(=O)OCc3cccc(Br)c3)cc2)cc1 | 9.1* | 0 | 5 | -24 | 16 | x | x | 25* | 16*
OC(c1ccc(Cl)c(F)c1)c1ncc(-c2cccc(C(F)(F)F)c2)[nH]1 (stereo not given) | 11* | 0 | 2 | 3 | 32* | 2 | 1 | 26* | 14*
O=C(Nc1ccccc1)OCc1cc(-c2ccccc2Cl)on1 | 9.0* | 0 | 6 | -26 | 27* | 9 | 3 | 36* | 17*
COc1ccc(-c2nnc(SCC(=O)Nc3ccc(Cl)cc3)n2C)cc1 | 6 | 0 | 4 | 3 | 3 | x | x | x | x
O=C(CSc1ccccn1)Nc1nc2ccccc2s1 | 1 | -1 | -8 | -11 | 6 | x | x | x | x
